The nature of assay [1]: HepG2 liver cancer cell viability effects, profiling panel, resazurin fluorescence, 24 h, PK04 Diversity Set (AID 1172). Also: test concentration not given here. The settings on record: higher = more signal. (In general: Resazurin is reduced to fluorescent resorufin, in cell work by metabolically active cells.)
Assay [2] is described as follows: basal S. cerevisiae growth modulation, no modifier, primary screen, OD600, strain BY4716, 24 h, basal condition (AID 1173). Particulars: OD600, 24 h, higher = more signal, called active from +8 up or from −8 down.
A short description of assay [3]: MM1S myeloma cell viability, profiling panel, resazurin fluorescence, basal, 24 h, PK04 Diversity Set (AID 1174).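 Also: MM1S multiple myeloma cell line; test concentration not given here.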 Particulars: higher = more signal, called active from +8 up or from −8 down.
The target in assay [4] is Dihydroorotate dehydrogenase (quinone), mitochondrial (Plasmodium falciparum (isolate 3D7)) (UniProt Q08210). The assay is described as follows: PfDHODH enzyme inhibitors, primary screen, biochemical, C-terminal His tag, absorbance 600 nm (AID 1175).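 Also: recombinant parasite enzyme with a five histidine tag at its C terminus; test concentration not given here.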 The settings on record: DCIP absorbance 600 nm, higher = more signal, called active from +8 up or from −8 down.
The nature of assay [5]: P. aeruginosa biofilm formation inhibitors, primary screen, strain PAO1, LB-PBS medium, absorbance 600 nm (AID 1176). Also: test concentration not given here. Particulars: P. aeruginosa PAO1 growth/biofilm, A600, 12 h; higher = more signal.
Assay [6] is described as follows: S. cerevisiae RM11-1a growth modifiers, primary screen, strain RM11-1a, OD600, basal, 24 h (AID 1177).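 Also: cultures grown under basal conditions with no added stressor; test concentration not given here.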 Particulars: OD600, 24 h, higher = more signal, called active from +8 up or from −8 down.
Assay [7] can be described thus: E. coli acrAB mutant growth effects, primary screen, E. coli filamentation inducers, strain DRC39, OD650, 24 h (AID 1178).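 Also: growth measured as culture turbidity by optical density at 650 nm; test concentration not given here.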 The settings on record: higher = more signal, called active from +8 up or from −8 down.
The nature of assay [8]: E. coli acrAB mutant growth effects, primary screen, E. coli filamentation inducers, strain DRC39, OD650, 48 h (AID 1179).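 Also: screen aims at cell division blockers that make cells filament.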 Particulars: E. coli DRC39 delta-acrAB growth, higher = more signal, called active from +8 up or from −8 down.
A short description of assay [9]: RPMI8226 myeloma cell viability, profiling panel, resazurin fluorescence, basal, 24 h, PK04 Diversity Set (AID 1180).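 Also: RPMI8826 multiple myeloma cell line at 5000 cells per well; test concentration not given here.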 Particulars: higher = more signal.
In assay [10] the target is E3 ubiquitin-protein ligase XIAP (Homo sapiens) (UniProt P98170). Description: XIAP binders, primary screen, biophysical, small-molecule microarray, fluorescence 635 nm (AID 1181).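 Also: score merges 667 nm emission and signal to noise over triplicate slides.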 The settings on record: small-molecule microarray binding, higher = more signal.

Calls of active or inactive are those of the source. Unless noted, no rule for the calls is given here.

Chain of E3 ubiquitin-protein ligase XIAP (Homo sapiens) (P98170 whole entry, looked up): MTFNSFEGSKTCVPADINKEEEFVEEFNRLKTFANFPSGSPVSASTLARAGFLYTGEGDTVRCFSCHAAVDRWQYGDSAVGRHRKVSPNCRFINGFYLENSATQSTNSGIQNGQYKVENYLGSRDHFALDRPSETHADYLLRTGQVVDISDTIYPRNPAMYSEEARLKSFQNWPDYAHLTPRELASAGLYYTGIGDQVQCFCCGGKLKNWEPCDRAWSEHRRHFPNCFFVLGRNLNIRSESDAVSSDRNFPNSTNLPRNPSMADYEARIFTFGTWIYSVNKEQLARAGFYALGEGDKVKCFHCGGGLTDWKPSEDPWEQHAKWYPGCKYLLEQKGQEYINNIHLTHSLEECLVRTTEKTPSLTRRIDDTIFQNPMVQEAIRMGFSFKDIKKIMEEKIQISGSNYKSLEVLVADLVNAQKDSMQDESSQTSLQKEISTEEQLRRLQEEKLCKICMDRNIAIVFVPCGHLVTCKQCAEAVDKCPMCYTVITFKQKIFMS
Chain of Dihydroorotate dehydrogenase (quinone), mitochondrial (Plasmodium falciparum (isolate 3D7)) (Q08210 whole entry, looked up): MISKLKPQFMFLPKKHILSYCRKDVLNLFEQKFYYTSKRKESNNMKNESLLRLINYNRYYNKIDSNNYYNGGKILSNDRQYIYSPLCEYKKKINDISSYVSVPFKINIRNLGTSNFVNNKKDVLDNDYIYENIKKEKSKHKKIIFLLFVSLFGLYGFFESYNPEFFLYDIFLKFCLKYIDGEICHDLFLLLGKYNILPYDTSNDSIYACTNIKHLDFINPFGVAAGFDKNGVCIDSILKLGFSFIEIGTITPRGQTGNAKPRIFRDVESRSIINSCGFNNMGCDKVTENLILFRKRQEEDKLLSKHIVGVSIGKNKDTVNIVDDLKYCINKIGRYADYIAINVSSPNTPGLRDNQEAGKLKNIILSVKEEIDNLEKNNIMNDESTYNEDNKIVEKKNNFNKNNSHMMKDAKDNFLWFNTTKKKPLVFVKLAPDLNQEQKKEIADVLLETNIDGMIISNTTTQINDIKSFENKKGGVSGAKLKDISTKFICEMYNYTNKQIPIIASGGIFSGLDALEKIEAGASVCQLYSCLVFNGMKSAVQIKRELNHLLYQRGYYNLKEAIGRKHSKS

Turning to `O=C(CS)NCCCCCNC(=O)[C@@H]1C[C@@H]2C(=O)NCC(=O)N2[C@@H]1c1ccc(O)cc1`, the z-score is -0.701 in assay [1]; 0.272 (inactive) in assay [2]; -1.06 (inactive) in [3]; 1.5 (inactive) in assay [5]; -0.0231 (inactive) in assay [6]; -0.401 (inactive) in assay [7]. Besides, the values for the z-score in assay [8] and in assay [9] were -1.04 (inactive) and -0.492, respectively. The composite z-score in assay [4] is 0.424 (inactive); in [10] it was -0.0536.

On to `[N-]=[N+]=Nc1ccccc1C[C@]1(C(=O)N2CCCCC2)COC(c2ccc(OCCCO)cc2)=N1`, for which the z-score in assay [1] was 0.508; in [2] it was -1.44 (inactive); in [3], -0.823 (inactive); in [5], -0.248 (inactive); in [6] it was 0.266 (inactive); in assay [7], 1.18 (inactive). Moreover, the figures for the z-score in assay [8] and in [9] were 0.344 (inactive) and 0.552, respectively. In addition, the composite z-score in [4] is 1.78 (inactive); in assay [10], 0.054.

As for `CCCCC(O)C1C=CC2C(=O)N(C)C(=O)C2N1N1CCCCC1` (stereo not given), the z-score in assay [1] was -1.12; in assay [2] it was 1.96 (inactive); in assay [3], -1.5 (inactive); in [5], 0.971 (inactive); in assay [6], 1.64 (inactive); in assay [7] it was -0.83 (inactive). For the same molecule, the values for the z-score in assay [8] and in [9] were -0.412 (inactive) and -1.9, respectively. The composite z-score in [4] was 1.23 (inactive); in assay [10], 0.547.

As for `CC(C)=CCCC(C)=CC(O)C1C=CC2C(=O)N(c3ccccc3)C(=O)C2N1Nc1ccc(C(C)C)cc1` (stereo not given), the z-score in assay [1] was -0.307; in assay [2], 0.125 (inactive); in [3], -0.862 (inactive); in assay [5], 0.0616 (inactive); in assay [6], 1.47 (inactive); in assay [7], -0.427 (inactive). For the same molecule, the z-score is -0.306 (inactive) in [8] and -0.463 in assay [9]. Further, the composite z-score in assay [4] was 0.484 (inactive); in [10], -0.0382.

In the case of `CCOC(=O)C1=CC[C@@H](c2ccc(C(F)(F)F)cc2)N(S(=O)(=O)c2ccc(C)cc2)[C@H]1c1ccccc1`, the z-score in assay [1] is -0.333; in [2] it was 0.062 (inactive); in assay [3], -2.34 (inactive); in [5], -0.0601 (inactive); in [6] it was -0.258 (inactive); in [7] it was -0.604 (inactive). Also, the figures for the z-score in assay [8] and in [9] were -0.126 (inactive) and -5.04, respectively. In addition, the composite z-score in assay [4] is -0.296 (inactive); in assay [10] it was -0.278.

Turning to `COc1cc(OC)c(C(O)C2C=CC3C(=O)NC(=O)C3N2Nc2ccccn2)cc1Br` (stereo not given), the z-score in [1] is -0.455; in assay [2] it was -0.991 (inactive); in assay [3], -0.597 (inactive); in assay [5], 1.19 (inactive); in assay [6], 0.666 (inactive); in [7], -0.0857 (inactive). Also, the values for the z-score in [8] and in [9] were -0.512 (inactive) and -0.195, respectively. Besides, the figures for the composite z-score in assay [4] and in [10] were 0.412 (inactive) and -0.0525, respectively.

For `COc1ccc([C@H]2C[C@H]3C(Br)=C[C@@]2(CO)C(=O)[C@]32CO2)cc1`, the z-score is 0.231 in assay [1]; -4.42 (inactive) in [2]; -0.445 (inactive) in assay [3]; 0.118 (inactive) in assay [5]; -0.121 (inactive) in assay [6]; -0.0919 (inactive) in [7]. The z-score is -0.0065 (inactive) in [8] and -0.384 in assay [9]. The composite z-score in [4] is -0.174 (inactive); in assay [10] it was 0.0009.

Consider `C=CCC(OC(C)=O)[C@@H]1[C@@H](N(Cc2ccc(-c3cccc(C(F)(F)F)c3)o2)C(=O)Cc2ccc(OC)cc2)c2cc(OCCCO)ccc2N1C(=O)c1ccc2ccccc2c1` (stereo not given in full), for which the z-score in assay [1] is -0.29; in assay [2], -1.44 (inactive); in assay [3], 0.598 (inactive); in assay [5], -0.841 (inactive); in assay [6], 0.0979 (inactive); in [7], 0.751 (inactive). For the same molecule, the results for the z-score in [8] and in [9] were 0.489 (inactive) and 0.187, respectively. Also, the composite z-score was 0.165 (inactive) in assay [4] and 0.144 in assay [10].

`O=C1NC(=O)C2C1C=CC(C(O)c1ccc(I)cc1)N2Nc1ccc(Cl)cc1Cl` (stereo not given): the z-score in [1] was -1.99; in assay [2], -15.1 (active); in assay [3] it was -0.177 (inactive); in assay [5], 2.06 (inactive); in assay [6] it was -4.5 (inactive); in assay [7], 0.163 (inactive). In addition, the z-score in assay [8] was -0.186 (inactive); in assay [9], -0.137. For the same molecule, the composite z-score in assay [4] is -1.4 (inactive); in [10] it was -0.108.

Regarding `CC(C)[Si](C#CCCCC#N)(O[C@H](c1ccccc1)c1cn(Cc2cccc(Cl)c2)nn1)C(C)C`, the z-score in assay [1] is 0.36; in assay [2] it was -0.718 (inactive); in assay [3] it was 0.109 (inactive); in assay [5], 1.25 (inactive); in assay [6], -0.358 (inactive); in [7], -0.0251 (inactive). In addition, the z-score in assay [8] is -0.203 (inactive); in assay [9], -0.701. In addition, the composite z-score in [4] was 0.369 (inactive); in assay [10] it was 0.149.

Take `O=C(NC1CC1)[C@@H]1c2ccccc2C(=O)N(Cc2cc(F)cc(C(F)(F)F)c2)[C@H]1c1ccc(CO)cc1`: the z-score was 0.672 in assay [1]; -0.626 (inactive) in [2]; -0.24 (inactive) in assay [3]; 0.373 (inactive) in assay [5]; -0.953 (inactive) in [6]; 0.678 (inactive) in [7]. The z-score in [8] is -0.664 (inactive); in assay [9], -0.0559. Besides, the composite z-score in [4] is -0.323 (inactive); in [10], -0.0527.

On to `CC[C@@H]1C=C(C(=O)O)[C@H](c2ccc(C)cc2)N1S(=O)(=O)c1ccc(C)cc1`, for which the z-score in [1] is 0.675; in [2], 0.174 (inactive); in assay [3], 0.0178 (inactive); in assay [5] it was -0.433 (inactive); in assay [6], -0.66 (inactive); in assay [7], -0.303 (inactive). Moreover, the figures for the z-score in assay [8] and in assay [9] were 0.637 (inactive) and -0.0794, respectively. Further, the composite z-score in assay [4] was -1.85 (inactive); in assay [10], 0.0701.

The record behind these values is PubChem BioAssay.
